# Screening results (PubChem)
# CYP2C9 activ = human CYP2C9 activators, primary screen, biochemical, luminescence. 1.4% of 96,000 active. Cytochrome P450 2C9 (Homo sapiens), P11712. recombinant CYP2C9, luciferin-H conversion; active compounds read high; factor 1 = untreated enzyme, 0 = blocked. activation factor at 5 µM. AID 1024, 2008;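 active means activation factor of 2 or more for CYP2C9 at a 5 µM dose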;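 further: 0 = sulfaphenazole-blocked wells and 1 = vehicle-only wells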
# CYP2C19 inh = blockers of cytochrome P450 2C19 activity – biochemical, luminescence, ADME assay, primary screen; 21% of 96,000 active; inhibition, % at 5 µM; CYP2C19 Supersomes, luciferin-H EGE luminescence, 30 min; P33261;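 active means CYP2C19 inhibition above a set limit at 5 µM in the primary screen, cut at about 50% in these data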;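 further: plate controls were negative control wells for no effect and 2.5 mM tranylcypromine positive control for full effect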
# Target sequence (P33261 whole entry, looked up): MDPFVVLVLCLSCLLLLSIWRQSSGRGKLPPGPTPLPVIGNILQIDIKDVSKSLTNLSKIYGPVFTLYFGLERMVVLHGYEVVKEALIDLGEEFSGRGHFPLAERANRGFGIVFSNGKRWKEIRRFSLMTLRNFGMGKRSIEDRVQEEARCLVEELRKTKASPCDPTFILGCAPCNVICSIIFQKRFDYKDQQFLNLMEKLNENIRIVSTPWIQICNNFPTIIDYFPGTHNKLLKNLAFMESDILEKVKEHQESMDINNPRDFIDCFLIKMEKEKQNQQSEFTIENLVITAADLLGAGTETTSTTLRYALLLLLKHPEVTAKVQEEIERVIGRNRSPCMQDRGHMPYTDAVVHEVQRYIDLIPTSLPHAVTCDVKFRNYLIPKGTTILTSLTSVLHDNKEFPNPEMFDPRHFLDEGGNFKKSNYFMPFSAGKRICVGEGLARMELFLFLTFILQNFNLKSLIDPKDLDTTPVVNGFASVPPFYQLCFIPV
# CYP2C19 act = human CYP2C19 activators, primary screen, biochemical, luminescence; Cytochrome P450 2C19 (Homo sapiens), P33261; recombinant CYP2C19, luciferin-H EGE luminescence; active compounds read high; 0 = fully inhibited enzyme, 1 = untreated enzyme; activation factor at 5 µM; 96,000 tested, under 10 active; AID 1025, 2008;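 active means activation factor of at least 2 at 5 µM in the primary screen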;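 further: 0 = wells with 2.5 mM tranylcypromine and 1 = vehicle-only wells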
# CYP2C9 inh = blockers of cytochrome P450 2C9 activity – biochemical, luminescence, ADME assay, primary screen. inhibition, % at 5 µM. P11712. 20% of 96,000 active. CYP2C9 Supersomes, luciferin-H conversion;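 active means blocking of liver enzyme CYP2C9 beyond about 50% at 5 µM, limit read from the data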
# Starred values were filed as active, the others as inactive. Most compounds without a hit are left out; they make up all but 31% or so of the library.
SMILES,CYP2C9 activ,CYP2C19 inh,CYP2C19 act,CYP2C9 inh
CCOC(=O)CC(=O)CSc1nc(C)cc(-c2cccnc2)c1C#N,0.3,28,0.7,73*
O=C(NCc1ccco1)c1ccc(Cn2c(=O)c3ccccc3n(Cc3cccc(Cl)c3)c2=O)cc1,1,2,1,0
Cc1ccc(-n2c(O)c(C=NC3CCS(=O)(=O)C3)c3ccccc3c2=O)cc1 (stereo not given),0.9,6,0.9,8
CCCCC(=O)Nc1ccc(NC(=O)c2ccc3c(c2)OCO3)cc1OC,0.4,86*,0.1,59*
FCCCOc1ccc(-c2nccc(-c3ccc(F)cc3)n2)cc1,0.2,54*,0.5,81*
O=C(NCCCn1ccnc1)c1cc(S(=O)(=O)N2CCOCC2)c(Cl)cc1Cl,0,72*,0.3,96*
Cc1ccc(C)c(N2CCN(Cc3nnnn3C3CCCCC3)CC2)c1,0.6,56*,0.4,42
Cc1ccc(/C=C/c2nnc(-c3cccs3)o2)cc1,0.6,18,0.8,35
COc1ccc(OC)c(CNC(=O)CCN2C(=O)COc3ccccc32)c1,1.3,70*,0.3,-34
CCCCN=Cc1sc2ccc(OCC)cc2c1O,1.1,94*,0.1,-9
Cc1nnc(NC(=O)c2c(F)c(F)c(F)c(F)c2F)s1,1.1,-14,1.1,-7
CS(=O)(=O)N(CC(=O)NC1CCCCC1)c1cccc(Cl)c1,0.8,30,0.7,19
Cc1c(CNC(=O)c2cnn3c2NC(c2ccc(Br)cc2)CC3C(F)(F)F)cnn1C (stereo not given),0.3,46,0.5,67*
O=C(NNC(=S)NC(=O)c1cccnc1)c1ccccc1,0.7,-4,1,26
O=C(COc1ccccc1)N1CCN(c2ccc([N+](=O)[O-])c(N3CCCCC3)c2)CC1,0.2,64*,0.4,79*
c1cc2c(cc1Cn1cnnn1)OCO2,0.4,15,0.9,56*
COc1ccc(C(C(=O)NC2CCCCC2)N(C(=O)CCCC(=O)Nc2ccccn2)c2ccc3c(c2)OCCO3)cc1 (stereo not given),0.7,41,0.6,27
CCCNC(=O)c1cn(CC)c2cc(N3CCN(C)CC3)c(F)cc2c1=O,1,1,1,3
CCOC(=O)c1sc(NC(=O)c2cccnc2)nc1C,0.8,-4,1,22
COc1ccc(N2CCN(C(=O)c3ccc(NS(=O)(=O)c4cccc(F)c4)cc3)CC2)cc1,0.1,24,0.8,90*
O=C(NCCc1ccncc1)C(F)(F)F,1.1,-1,1,-6
O=C(NCc1cccnc1)c1sc2ccccc2c1Cl,0.7,88*,0.1,33
O=C(COc1ccc(Cl)cc1Br)N1CCN(c2ccccc2)CC1,1.1,45,0.6,-12
COC(=O)[C@@H]1C2CCC(C(=O)Nc3ccccc3)(CC2)[C@@H]1C(=O)OC,0.8,20,0.8,16
COC(=O)c1cccnc1N1CCN(c2ccccc2F)CC1,0.8,82*,0.2,22
SMILES,CYP2C9 activ,CYP2C19 inh,CYP2C19 act,CYP2C9 inh
CCOc1ccccc1CNS(=O)(=O)c1ccc2c(c1)oc(=O)n2C,2.3*,78*,0.2,-129
O=C1NCCN1CCNS(=O)(=O)c1ccc2ccccc2c1,0.8,16,0.8,23
CCN=C(NCC)SC1CC(=O)N(c2cccc(OCC)c2)C1=O (stereo not given),2.1*,76*,0.2,-107
CC(C)Cn1c(-c2ccc(F)cc2)n[nH]c1=S,0.8,86*,0.1,19
O=C(c1ccc2c(c1)OCO2)N1CCCc2ccccc21,1,83*,0.2,4
Cc1cc(NS(=O)(=O)Cc2ccccc2)no1,1,-1,1,5
c1ccc(-c2cc3c(-n4cccc4)ncnc3o2)cc1,0.8,9,0.9,20
O=C(O)/C=C/C(=O)Nc1ccccc1C(=O)Nc1ccccc1,1,-48,1.5,4
O=C(c1ccccc1)n1ccc(-c2cnc(-c3ccccc3)s2)n1,0.8,56*,0.4,15
NC(=O)c1ccc(NC(=O)CCCN2C(=O)c3ccccc3C2=O)cc1,0.8,-4,1,24
CC(=O)Nc1ccc(S(=O)(=O)N2CCc3c(Cl)cccc3C2)cc1,2.7*,65*,0.4,-169
CO/C([O-])=N/c1c[n+](-c2ccc(Cl)cc2)no1,0.9,18,0.8,10
CCOC(=O)C1CCN(Cc2ccc(O)c3ncccc23)CC1,0.9,5,1,6
CCc1cc2c(SCC(=O)C(C#N)=C3N(C)c4ccccc4N3C)ncnc2s1,0.4,40,0.6,62*
c1ccc(-n2nnnc2Sc2n[nH]c(-c3ccncc3)n2)cc1,0.2,43,0.6,80*
O=C(NCc1cccnc1)c1cccc(C(F)(F)F)c1,0.8,89*,0.1,22
CCCN1C(=O)c2cc(C(=O)Nc3ccccc3CC)ccc2C1O (stereo not given),1,12,0.9,-4
Cc1ccc(S(=O)(=O)N2CCN(C(=O)N(c3ccccc3)c3ccccc3)CC2)cc1,0.5,51*,0.5,52*
COCCCNc1oc(COc2ccc(Cl)cc2Cl)nc1C#N,0.1,99*,0,94*
O=C(N1CCOCC1)C1(c2ccc(Cl)cc2)CCCC1,1,88*,0.1,-4
CCc1cc(/C(Cc2ccc3ccccc3n2)=N\O)c(O)cc1O,0.3,90*,0.1,73*
O=C(Nc1nc(-c2cc(Cl)sc2Cl)cs1)c1cccs1,0.2,33,0.7,83*
CCN(C(=O)CCc1nc(-c2ccc(OC)cc2)no1)c1cc(OC)ccc1OC,0.3,59*,0.4,75*
O=C(CSCc1cccc(Br)c1)N=Nc1c(O)[nH]c2ccccc12,1.1,41,0.6,-11
Cn1ccnc1C(O)c1ccco1 (stereo not given),1.1,-3,1,-6
Cc1cccc2cc(COC(=O)C3CCCCC3)c(=O)[nH]c12,1,10,0.9,-2
O=C(CSc1nnnn1-c1ccc2c(c1)OCO2)NCc1ccccc1,0.7,92*,0.1,33
